In PubChem BioAssay:
The source made the active and inactive calls. Unless noted, how the calls were made is not given here.

Experiments:
[1] = compounds binding Alexa647 anti-His antibody – biochemical, small-molecule microarray, 635 nm fluorescence, artefact control for SMM control protein annotation, primary screen (AID 1128); conditions: higher = more signal;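 further: score merges feature fluorescence with signal-to-noise for each printed compound spot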
[2] = test system: Human papillomavirus type 1a E7 protein (residues 1-88); experiment: HPV1a E7 small-molecule binders, primary screen, biochemical, small-molecule microarray, residues 1-88, 635 nm (AID 1129); conditions: small-molecule microarray binding, fluorescence 635 nm; higher = more signal
[3] = target: Focal adhesion kinase 1 (Homo sapiens) (UniProt Q05397); experiment: PTK2 protein binding on printed compound slides – biochemical, small-molecule microarray, 635/667 nm fluorescence, BSA, DTT, primary screen (AID 1130); conditions: 635 nm fluorescence, higher = more signal;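 further: composite of spot emission at 667 nm and signal to noise over triplicate slides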
[4] = test system: Fibrinogen (Alexa647-labelled); experiment: Alexa647-fibrinogen binding to printed small molecules – biochemical, small-molecule microarray, 635/667 nm fluorescence, artefact control for SMM control-protein annotation, profiling panel (AID 1131); conditions: fibrinogen-A647 binding fluorescence, higher = more signal;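 further: z-score merges 667 nm fluorescence with per-spot signal-to-noise over triplicate slides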
[5] = target: Follistatin (Homo sapiens) (UniProt P19883); experiment: FST protein binding to printed compounds – biochemical, small-molecule microarray, 635/667 nm fluorescence, primary screen (AID 1132); conditions: 635 nm fluorescence, higher = more signal
[6] = target: Fibroblast growth factor 2 (Homo sapiens) (UniProt P09038); experiment: basic fibroblast growth factor binding to printed compounds – biochemical, small-molecule microarray, 635/667 nm fluorescence, primary screen (AID 1133); conditions: FGF2, fluorescence 635/667, higher = more signal
[7] = JC-1 mitochondrial potential readout, lung cancer cells – cell-based, A549, JC-1 fluorescence, basal, 24 h, 100 nL, profiling panel (AID 1138); conditions: higher = more signal;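 further: A549 lung adenocarcinoma cells under basal conditions with no added stimulus; test concentration not given here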
Lefty1 = Lefty1 protein binding to printed compounds – biochemical, small-molecule microarray, 635/667 nm fluorescence, primary screen (AID 1139); conditions: fluorescence 635/667, higher = more signal
[8] = test system: wheat germ agglutinin (Triticum aestivum), Alexa647-labelled; experiment: Alexa647-WGA lectin binding to printed small molecules – biochemical, small-molecule microarray, 635/667 nm fluorescence, artefact control for SMM control-protein annotation, profiling panel (AID 1140); conditions: WGA-A647 binding, 635 nm fluorescence, higher = more signal;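 further: score merges 667 nm feature emission with signal to noise over triplicate slides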
[9] = target: Luciferin 4-monooxygenase (Photinus pyralis) (UniProt P08659); experiment: inhibition of purified Photinus pyralis luciferase – biochemical, luminescence, purified enzyme, 2006 set, primary screen (AID 1141); conditions: purified firefly luciferase, SteadyGlo luminescence, 30 min; higher = more signal, called active from +8 up or from −8 down;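 further: cell-free assay with purified firefly luciferase at 100 ng per well in PBS; test concentration not given here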
[10] = test system: Wnt5a (protein binding on small-molecule microarray); experiment: small molecules binding Wnt5a protein – biophysical, small-molecule microarray, 635/667 nm fluorescence, primary screen (AID 1142); conditions: 635 nm fluorescence, higher = more signal;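 further: fluorescence read at 667 nm with signal to noise per printed feature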
[11] = ATP-based viability of Huh7 replicon cells – cell-based, CellTiter-Glo luminescence, basal, 48 h, cytotoxicity control for HCV replication inhibitor project, primary screen (AID 1143); conditions: higher = more signal, called active from +8 up or from −8 down;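 further: Huh7 hepatoma cells carrying a hepatitis C replication reporter with no stimulus; test concentration not given here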
[12] = Pseudomonas biofilm growth suppression – PAO1 strain, BacTiter-Glo luminescence, LB-PBS, primary screen (AID 1144); conditions: P. aeruginosa PAO1 biofilm, 12 h, higher = more signal
[13] = basal CRE-LacZ reporter activity in PC12 – cell-based, unstimulated, primary screen (AID 1145); conditions: no forskolin, luminescence, 4.5 h, higher = more signal, called active from +8 up or from −8 down
[14] = forskolin-driven CRE-LacZ activity in PC12 – cell-based, CRE-LacZ reporter, forskolin-stimulated, primary screen (AID 1146); conditions: luminescence, 4.5 h, higher = more signal, called active from +8 up or from −8 down;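 further: PC12 cells with 6xCRE LacZ reporter stimulated by forskolin 10 µM; beta-galactosidase reporter signal reflecting CREB driven transcription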
[15] = target: Streptavidin (Streptomyces avidinii) (UniProt P22629); experiment: compounds binding control protein streptavidin – biophysical, small-molecule microarray, 635/667 nm fluorescence, artefact control for SMM compound annotation, primary screen (AID 1147); conditions: higher = more signal;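 further: signal reflects streptavidin binding to arrayed compounds as a control protein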
[16] = probe aInhba binding on compound microarray – biochemical, small-molecule microarray, 635/667 nm fluorescence, primary screen (AID 1148); conditions: higher = more signal;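 further: score merges 667nm spot fluorescence with signal-to-noise for antibody binding to printed compounds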
Torsin-1A (Homo sapiens) [17] = target: Torsin-1A (Homo sapiens) (UniProt O14656); experiment: TOR1A wild-type binding on microarray – cell lysate, small-molecule microarray, lysate, 635/667 nm, primary screen (AID 1149); conditions: COS7 hTOR1A-WT lysate, 635 nm fluorescence, higher = more signal
Torsin-1A (Homo sapiens) [18] = target: Torsin-1A (Homo sapiens) (UniProt O14656); experiment: torsin A mutant lysate binding on microarrays – cell lysate, small-molecule microarray, COS7 lysate, 635/667 nm fluorescence, primary screen (AID 1150); conditions: COS7 hTOR1A mutant lysate, 635 nm fluorescence, higher = more signal;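 further: score pools 667 nm emission and signal to noise measuring lysate protein binding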
[19] = test system: Sonic hedgehog protein (Shh); experiment: Sonic hedgehog microarray binding compounds – biochemical, small-molecule microarray, 635/667 nm fluorescence, primary screen (AID 1151); conditions: 635 nm fluorescence, higher = more signal;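 further: Shh protein binding to compounds spotted on small-molecule microarray slides; score combines spot fluorescence intensity with signal-to-noise across triplicate slides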

Chain of Fibroblast growth factor 2 (Homo sapiens) (P09038 whole entry, looked up): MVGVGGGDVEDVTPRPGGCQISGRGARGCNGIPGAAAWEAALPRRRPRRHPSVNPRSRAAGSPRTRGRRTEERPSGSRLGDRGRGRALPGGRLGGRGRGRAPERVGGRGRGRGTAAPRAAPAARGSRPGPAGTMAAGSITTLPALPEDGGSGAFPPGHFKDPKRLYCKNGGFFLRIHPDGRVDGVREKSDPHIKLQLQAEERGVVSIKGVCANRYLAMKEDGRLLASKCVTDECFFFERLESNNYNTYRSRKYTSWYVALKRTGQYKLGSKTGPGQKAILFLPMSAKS
Chain of Torsin-1A (Homo sapiens) (O14656 whole entry, looked up): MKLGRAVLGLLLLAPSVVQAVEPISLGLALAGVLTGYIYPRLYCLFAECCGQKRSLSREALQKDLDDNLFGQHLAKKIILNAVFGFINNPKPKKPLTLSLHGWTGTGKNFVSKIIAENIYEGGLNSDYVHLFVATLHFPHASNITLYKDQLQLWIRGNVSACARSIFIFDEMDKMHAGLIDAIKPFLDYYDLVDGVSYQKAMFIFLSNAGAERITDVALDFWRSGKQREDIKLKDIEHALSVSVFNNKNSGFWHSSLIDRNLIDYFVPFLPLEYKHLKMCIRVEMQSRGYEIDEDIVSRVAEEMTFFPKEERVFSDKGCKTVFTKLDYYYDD
Chain of Focal adhesion kinase 1 (Homo sapiens) (Q05397 whole entry, looked up): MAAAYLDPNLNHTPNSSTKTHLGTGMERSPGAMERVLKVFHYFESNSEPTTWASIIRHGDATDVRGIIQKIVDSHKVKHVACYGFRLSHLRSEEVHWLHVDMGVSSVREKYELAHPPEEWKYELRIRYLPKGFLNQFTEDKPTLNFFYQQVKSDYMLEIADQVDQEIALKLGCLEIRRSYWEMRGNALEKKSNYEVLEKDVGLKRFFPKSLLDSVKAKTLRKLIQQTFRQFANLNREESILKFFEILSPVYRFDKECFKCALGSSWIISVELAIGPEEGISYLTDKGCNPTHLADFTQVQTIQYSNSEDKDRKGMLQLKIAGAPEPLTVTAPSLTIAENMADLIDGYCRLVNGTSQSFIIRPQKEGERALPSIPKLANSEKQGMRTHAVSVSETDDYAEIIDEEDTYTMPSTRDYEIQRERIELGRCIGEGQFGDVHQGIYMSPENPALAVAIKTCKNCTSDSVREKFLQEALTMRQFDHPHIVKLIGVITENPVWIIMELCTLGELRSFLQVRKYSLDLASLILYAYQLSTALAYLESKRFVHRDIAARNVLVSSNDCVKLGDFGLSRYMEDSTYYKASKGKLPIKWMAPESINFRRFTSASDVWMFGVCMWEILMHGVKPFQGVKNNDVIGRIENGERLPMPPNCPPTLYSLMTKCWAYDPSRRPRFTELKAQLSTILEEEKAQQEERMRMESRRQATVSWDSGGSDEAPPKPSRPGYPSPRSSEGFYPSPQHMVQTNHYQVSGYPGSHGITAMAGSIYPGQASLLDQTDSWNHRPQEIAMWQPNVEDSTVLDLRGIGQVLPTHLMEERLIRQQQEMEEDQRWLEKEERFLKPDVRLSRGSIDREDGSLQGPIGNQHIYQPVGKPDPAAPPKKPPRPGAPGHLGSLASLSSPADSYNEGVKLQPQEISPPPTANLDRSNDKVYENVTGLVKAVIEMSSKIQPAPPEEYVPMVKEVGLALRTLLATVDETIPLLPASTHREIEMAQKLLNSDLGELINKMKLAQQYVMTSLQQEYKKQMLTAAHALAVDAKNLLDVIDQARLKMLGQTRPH
Chain of Streptavidin (Streptomyces avidinii) (P22629 whole entry, looked up): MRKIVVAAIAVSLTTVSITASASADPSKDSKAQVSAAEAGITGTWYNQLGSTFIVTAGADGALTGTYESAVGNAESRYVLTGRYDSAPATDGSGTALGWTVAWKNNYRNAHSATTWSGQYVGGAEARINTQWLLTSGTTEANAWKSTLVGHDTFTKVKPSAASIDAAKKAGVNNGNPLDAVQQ
Chain of Luciferin 4-monooxygenase (Photinus pyralis) (P08659 whole entry, looked up): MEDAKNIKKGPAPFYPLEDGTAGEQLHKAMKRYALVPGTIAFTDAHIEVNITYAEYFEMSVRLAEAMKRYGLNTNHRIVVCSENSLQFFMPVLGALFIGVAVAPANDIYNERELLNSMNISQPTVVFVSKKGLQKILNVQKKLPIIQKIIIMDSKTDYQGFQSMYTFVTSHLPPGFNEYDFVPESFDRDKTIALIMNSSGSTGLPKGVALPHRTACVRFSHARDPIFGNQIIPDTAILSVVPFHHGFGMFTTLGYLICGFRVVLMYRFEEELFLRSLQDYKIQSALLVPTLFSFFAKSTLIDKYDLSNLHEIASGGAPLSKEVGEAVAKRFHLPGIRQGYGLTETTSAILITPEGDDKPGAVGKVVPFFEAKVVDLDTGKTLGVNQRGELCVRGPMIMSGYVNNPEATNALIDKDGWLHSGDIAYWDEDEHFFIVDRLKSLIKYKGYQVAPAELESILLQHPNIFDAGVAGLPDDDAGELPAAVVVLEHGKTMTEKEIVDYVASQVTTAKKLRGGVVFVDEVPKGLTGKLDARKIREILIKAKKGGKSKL
Chain of Follistatin (Homo sapiens) (P19883 whole entry, looked up): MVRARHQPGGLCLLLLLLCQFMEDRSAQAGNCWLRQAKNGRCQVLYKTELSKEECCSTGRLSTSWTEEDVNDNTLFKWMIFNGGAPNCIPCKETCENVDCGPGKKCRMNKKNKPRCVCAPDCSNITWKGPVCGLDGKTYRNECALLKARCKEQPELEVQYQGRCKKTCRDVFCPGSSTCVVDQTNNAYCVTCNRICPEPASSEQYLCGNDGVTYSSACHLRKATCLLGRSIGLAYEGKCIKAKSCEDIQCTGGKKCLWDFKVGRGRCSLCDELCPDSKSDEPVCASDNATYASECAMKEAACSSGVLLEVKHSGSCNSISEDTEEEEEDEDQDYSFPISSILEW

Structure (SMILES) | composite z-score [1] | composite z-score [2] | composite z-score [3] | composite z-score [4] | composite z-score [5] | composite z-score [6] | z-score [7] | composite z-score (Lefty1) | composite z-score [8] | z-score [9] | composite z-score [10] | z-score [11] | z-score [12] | z-score [13] | z-score [14] | composite z-score [15] | composite z-score [16] | composite z-score (Torsin-1A (Homo sapiens) [17]) | composite z-score (Torsin-1A (Homo sapiens) [18]) | composite z-score [19]
COc1ccccc1CN1C(=O)c2ccccc2[C@@]2(Cc3ccccc3N(C(C)C)C2=O)[C@@H]1c1ccc(CO)cc1 | -0.166 | -0.263 | -0.0604 | -0.586 | -0.13 | -0.609 | 0.427 | -0.404 | 0.57 | -1.08 (inactive) | -0.458 | -1.84 (inactive) | -0.205 (inactive) | -0.179 (inactive) | -0.335 (inactive) | -0.213 | -0.0695 | -1.25 | 0.373 | -0.147
O[C@@H](Cc1ccccc1)[C@H]1C2C=CCCC(c3ccccc3)=C2CN1Cc1cccc(Cl)c1 (stereo not given in full) | 0.607 | 1.14 | -0.0839 | 0.43 | 0.995 | 0.251 | 2.09 | 0.625 | 0.875 | -2.22 (inactive) | 0.0825 | -1.31 (inactive) | -0.577 (inactive) | 2.58 (inactive) | 1.44 (inactive) | 0.26 | 0.0355 | 0.762 | 0.144 | 0.733
N#Cc1ccc(NN2C(C(O)c3cc(C(F)(F)F)cc(C(F)(F)F)c3)C=CC3C(=O)N(c4ccccc4)C(=O)C32)cc1 (stereo not given) | 0.94 | 1.17 | 0.756 | 0.932 | 1.11 | -0.477 | 0.277 | 0.265 | 1.16 | -0.514 (inactive) | 0.261 | -2.24 (inactive) | -0.875 (inactive) | 0.822 (inactive) | -0.389 (inactive) | 1.39 | 0.231 | 1.43 | 1.06 | -0.0099
CO[C@@H]1COC(=O)CC=C[C@@H](C)COC(=O)[C@H](COCc2ccccc2)NC(=O)CC=C[C@H]1C | -0.105 | -1.04 | -0.765 | -1.55 | 1.24 | 1.73 | -0.378 | 1.57 | -0.672 | -0.336 (inactive) | -0.146 | 0.185 (inactive) | 0.324 (inactive) | 0.605 (inactive) | -0.201 (inactive) | -0.214 | -0.128 | 2.33 | 2.51 | 1.77
CCCNC(=O)OC[C@H]1O[C@H](CCON=CC[C@@H]2C=C[C@H](OC(C)=O)[C@@H](COC(C)=O)O2)C=C[C@@H]1Oc1ccc(OC)cc1 | 0.731 | 0.535 | 0.474 | 0.733 | 0.461 | 0.693 | -1.16 | 0.561 | 0.462 | 0.985 (inactive) | 0.371 | 0.0377 (inactive) | 0.348 (inactive) | 0.345 (inactive) | 0.391 (inactive) | 0.0822 | -0.128 | -0.475 | 0.0275 | 0.535
